Results: PubChem BioAssay (NCATS)
Inconclusive results are not listed. Activity calls are given as the source filed them. Calls come from the whole dose curve; as a rule, active = well fitted curve in the direction sought with a large enough effect; inconclusive = small, poorly fitted or top-dose-only effect, or another doubt; inactive = no such curve, though single readings can be large; an effect the other way counts as inactive or inconclusive. Where a SMILES comes first, the peptide text is derived from it. [ ]: non-standard residue; d: D form. ξ: configuration not given here. ξLac(3-iPr) = CC(C)CC(O)C(=O)O; NMeV = CN[CH](C(=O)O)C(C)C; NMeA = CN[CH](C)C(=O)O; βAla = NCCC(=O)O

How the values were obtained:
[1] = test system: Zika virus NS2B-NS3 protease (unlinked complex); assay: Primary screen GU Rhodamine qHTS for Zika virus inhibitors: Unlinked NS2B-NS3 protease assay (AID 1347159); note: % is set by controls: 0 for no effect and ±100 for the full control effect; nearly all actives have a fitted effect of over 60% in size
Method in brief: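 Buffer 10 mM Tris-HCl pH 8.0, 0.01% Tween 20. Unlinked protease 25 nM; compound preincubation 15 min, RT, protected from light. Substrate Rhod110, 1.5 microM; ~15% conversion in 15 min.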

[2] = Primary qHTS for inhibitors of nuclear receptor binding SET domain protein 2 (NSD2) in an RCH-ACV wild type WT cells (2C) (AID 1645877); note: nearly all actives have a fitted effect of over 70% in size; note: potency is the fitted concentration of half-maximal effect
[3] = Primary fluorescence-based thiol-reactive (MSTI) qHTS assay for identification of artifact compounds. (AID 1845221);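 note: thiol-reactive compounds lower the probe fluorescence signal; nearly all actives have a fitted effect of over 65% in size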
Method in brief: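 One-hour, room-temperature, dark incubation of compound with 4 uM MSTI in PBS (pH 7.4, 2% DMSO) precedes a fluorescence read at 525 nm excitation, 598 nm emission; Hill-equation fitting yields concentration-response values.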

[4] = test system: HaCat; assay: Cytotoxic Profiling of Annotated Libraries Using Quantitative High-Throughput Screening (AID 1296008); settings: Five cell lines viability, CellTiter-Glo ATP luminescence, 48-72 h; max response: active compounds read low; note: nearly all actives have a fitted effect of over 60% in size; note: potency is the fitted concentration of half-maximal effect; for max response: % is set by controls: 0 for no effect and ±100 for the full control effect
Method in brief: (§1)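 Compounds were pin-transferred onto cells and incubated 48 or 72 hr at 37 degree Celsius, 95% humidity. CellTiter-Glo was added, plates sat 10 min at room temperature, then ATP-coupled luminescence was imaged as the viability read-out.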

[5] = test system: C33A; assay: Primary qHTS to identify gynecologic anti-cancer compounds using libraries of approved drugs and bioactive compounds (AID 1345084); settings: Gynecologic cancer cell panel viability, ATPlite luminescence, 48 h; series mostly up to 57.5 µM; note: nearly all actives have a fitted effect of over 55% in size; note: potency is the fitted concentration of half-maximal effect; for activity change, negative = cytotoxicity: % is set by controls: 0 for no effect and ±100 for the full control effect
Method in brief: (§2)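 In this quantitative HTS, cell killing is estimated from loss of ATP-dependent luciferase light. Cells see five compound concentrations over a 48 h exposure.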

[6] = test system: CASKI; assay: as above; settings: Gynecologic cancer cell panel viability, ATPlite luminescence, 48 h; series mostly up to 57.5 µM
Method in brief: as §2

[7] = test system: Es-2; assay: as above; settings: Gynecologic cancer cell panel viability, ATPlite luminescence, 48 h; series mostly up to 57.5 µM
Method in brief: as §2

[8] = test system: Hek293T; assay: as above; settings: Gynecologic cancer cell panel viability, ATPlite luminescence, 48 h, control line for the selectivity index; series mostly up to 57.5 µM
Method in brief: as §2

[9] = test system: PA-1; assay: as above; settings: Gynecologic cancer cell panel viability, ATPlite luminescence, 48 h; series mostly up to 57.5 µM
Method in brief: as §2

[10] = test system: SKOV3; assay: as above; settings: Gynecologic cancer cell panel viability, ATPlite luminescence, 48 h; series mostly up to 57.5 µM
Method in brief: as §2

[11] = test system: Tov-21-G; assay: as above; settings: Gynecologic cancer cell panel viability, ATPlite luminescence, 48 h; series mostly up to 57.5 µM
Method in brief: as §2

[12] = test system: Tov112D; assay: as above; settings: Gynecologic cancer cell panel viability, ATPlite luminescence, 48 h; series mostly up to 57.5 µM
Method in brief: as §2

[13] = Primary redox qHTS assay for identification of artifact compounds. (AID 1845223);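 note: 0% = DMSO and 100% = reference compound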
Method in brief: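 Redox-cycling detection via DTT (250 uM final) oxidation coupled to Amplex Red (25 uM)/HRP (250 mU/mL) in HBSS. 15 min preincubation plus 30 min after DTT, room temperature. Ex/Em 525/598 nm; 4-parameter Hill fit against DMSO and 10 uM DA3003.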

[14] = test system: NIH3T3; assay: Cytotoxic Profiling of Annotated Libraries Using Quantitative High-Throughput Screening (AID 1296008); settings: Five cell lines viability, CellTiter-Glo ATP luminescence, 48-72 h; max response: active compounds read low; note: nearly all actives have a fitted effect of over 60% in size; note: potency is the fitted concentration of half-maximal effect; for max response: % is set by controls: 0 for no effect and ±100 for the full control effect
Method in brief: as §1

[15] = test system: CAOV3; assay: Primary qHTS to identify gynecologic anti-cancer compounds using libraries of approved drugs and bioactive compounds (AID 1345084); settings: Gynecologic cancer cell panel viability, ATPlite luminescence, 48 h; series mostly up to 57.5 µM; note: nearly all actives have a fitted effect of over 55% in size; note: potency is the fitted concentration of half-maximal effect; for activity change, negative = cytotoxicity: % is set by controls: 0 for no effect and ±100 for the full control effect
Method in brief: as §2

CC(C)OC(=O)c1ccnc2cc(C(OCCN3CCCCC3)c3ccccc3Cl)sc12 (configuration not stated)
active: Potency [2] 18300 nM
inactive: Potency [1] | Potency [3] | outcome [4] | Potency [5] | Potency [6] | Potency [7] | Potency [8] | Potency [9] | Potency [10] | Potency [11] | Potency [12]

CCCCn1cc(C(=O)c2cccc3ccccc23)c2ccccc21
inactive: Potency [1] | Potency [2] | Potency [3] | Potency [13] | outcome [4] | max response [14] 3.07% | Potency [5] | Potency [15] | Potency [6] | Potency [7] | Potency [9] | Potency [10] | Potency [11] | Potency [12]

COc1ccc(CC2C(=O)NC(C)C(=O)N(C)C3Cc4ccc(cc4)Oc4cc(ccc4OC4OC(CO)C(O)C(O)C4O)CC(C(=O)NC(C)C(=O)NC(CCC(=O)O)C(=O)N2C)N(C)C3=O)cc1 (configuration not stated)
inactive: outcome [4] | activity change, negative = cytotoxicity [6] -30.7% [at 11.6 µM]
active: Potency [2] 4880 nM | Potency [9] 7080 nM

C/C=C(/C)C(=O)O[C@H]1[C@@H]2[C@H](C)C(=O)O[C@@H]2C[C@@H](C)[C@@H]2C=CC(=O)[C@]21C
inactive: Potency [1] | Potency [3] | Potency [13] | max response [4] -11.7% | Potency [11]
active: Potency [2] 10100 nM

Cc1cccc(NC(=O)c2ccc(C(F)(F)F)cc2C(=O)O)n1
inactive: Potency [1] | Potency [2] | Potency [3] | Potency [13] | outcome [4] | Potency [6]

C/C1=C/[C@@H](C)C/C=C/[C@H]2[C@@H]3O[C@]3(C)[C@@H](C)[C@H]3[C@H](Cc4c[nH]c5ccccc45)NC(=O)[C@]32C(=O)/C=C\C(=O)[C@@H]1O
active: Potency [2] 502 nM | Potency [14] 1590 nM
inactive: Potency [13] | Potency [5] | Potency [15] | Potency [6] | Potency [7] | Potency [8] | Potency [9] | Potency [11] | Potency [12]

CCC(C)C1NC(=O)C2CCCN2C(=O)C(CC(C)C)OC(=O)CCNC(=O)C(C)N(C)C(=O)C(C(C)C)N(C)C1=O (configuration not stated) (cyclo([ξLac(3-iPr)]PI[NMeV][NMeA][βAla]); configuration not given here)
inactive: Potency [1] | Potency [3] | max response [4] -9.99% | Potency [5] | Potency [6]
active: Potency [2] 1920 nM

Cc1ccccc1C1=CCN(C)CC1
inactive: Potency [1] | Potency [2] | Potency [3] | max response [4] -6.61% | Potency [15] | Potency [6] | Potency [7] | Potency [8] | Potency [9] | Potency [11] | Potency [12]

C[C@@H]1O[C@@H](O[C@H]2CC[C@@]3(C)C(CC[C@@H]4C3CC[C@]3(C)[C@@H](C5=CC(=O)OC5)CC[C@]43O)C2)[C@H](O)[C@H](O)[C@H]1O (some centres not stated)
active: Potency [2] 632 nM | Potency [4] 2820 nM | Potency [5] 1000 nM | Potency [15] 3980 nM | Potency [6] 4470 nM | Potency [7] 1260 nM | Potency [8] 1000 nM | Potency [9] 1000 nM | Potency [10] 2000 nM | Potency [11] 1000 nM | Potency [12] 355 nM
inactive: Potency [13] | max response [14] -2.8%

OC(CNc1ccccc1)Cn1c2ccc(Br)cc2c2cc(Br)ccc21 (configuration not stated)
inactive: max response [4] -16% | Potency [5] | Potency [15] | Potency [7] | Potency [8] | Potency [9] | Potency [10] | Potency [11] | Potency [12]

CC[C@H]1/C=C\C=C/C[C@@H](C)[C@H](O)[C@@](C)(O)C(=O)[C@@H](C)[C@H](O)[C@@H](C)C(=O)[C@@H](C)[C@H](O)[C@@H](C)/C=C\C(=O)O[C@@H]2[C@H](C)[C@H](CC1)O[C@]1(CC[C@H](C)[C@H](C[C@@H](C)O)O1)[C@H]2C
inactive: Potency [3] | Potency [13] | Potency [6] | Potency [9] | Potency [11]
active: Potency [2] 332 nM

Cc1sc2c(c1C)C(c1ccc(Cl)cc1)=NC(CC(=O)OC(C)(C)C)c1nnc(C)n1-2 (configuration not stated)
active: Potency [2] 129 nM | Potency [9] 2000 nM
inactive: Potency [3] | Potency [13] | Potency [5] | Potency [8]

CC1CCCCCC(=O)c2c(O)cc(O)cc2CC(=O)O1 (configuration not stated)
inactive: Potency [1] | outcome [4] | max response [14] 2.84% | Potency [5] | Potency [15] | Potency [6] | Potency [7] | Potency [8] | Potency [9] | Potency [10] | Potency [11] | Potency [12]

CC(=O)OC[C@]12C[C@H](OC(C)=O)C(C)=C[C@H]1O[C@@H]1[C@H](O)[C@@H](O)[C@@]2(C)[C@]12CO2
active: Potency [2] 89.8 nM | Potency [4] 1280 nM | Potency [14] 1010 nM | Potency [15] 1000 nM | Potency [6] 1410 nM | Potency [7] 1260 nM | Potency [8] 398 nM | Potency [12] 2240 nM
inactive: Potency [1] | Potency [3] | Potency [13]
